Shown is part of a subset that was picked to be rich in hits.
Pf Dd2 growth = inhibitors of Plasmodium falciparum Dd2 growth; P. falciparum Dd2 growth, SYBR Green, 72 h; Potency, µM (highest dose often 28.9 µM), inactives show top-dose activity, negative = inhibition, most hits filed as inhibitors; hit rate 4.3% among 120,000; AID 1347417; active = well fitted inhibition curve with a large enough effect;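 also: plate controls were DMSO vehicle for no effect and reference drug for full effect; nearly all actives have a fitted effect of over 65% in size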
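Readout: SYBR Green fluorescence, 485 nm excitation, 535 nm emission, after ~16 h lysis at 37C. Before that, Dd2-infected red cells (2.5% hematocrit) grew 72 h with compound, 29 uM top final concentration.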
Starred values were filed as active, the others as inactive; [ ] = dose if it differs, or a comment. Potency is read from the fitted curve at half-maximal effect.

How did Cc1c(CC(=O)NCc2cccnc2)c2c(n1CC(C)C)CC(C)(C)CC2=O do in these assays?
Pf Dd2 growth: inactive

Results for CC(C)c1ccc(N2C(=O)CSC23C(=O)N(Cc2ccccc2)c2ccccc23)cc1 (stereo unspecified) ?
Pf Dd2 growth: inactive

Results for COc1cc(Cl)cc(CN2CCC3(CCOCC3)CC2)c1OC ?
Pf Dd2 growth: -22%

Results for O=C(Nc1cccc(F)c1)N1CCC(n2cnnc2C2CC2)C1 (stereo unspecified) ?
Pf Dd2 growth: -6%

Results for COCCN(CC1CC1)C(=O)c1ccc2nc(-c3ccc(F)cc3)cn2c1 ?
Pf Dd2 growth: -15%

How did CCOc1ccccc1NC(=O)CSc1nc2c(c(=O)[nH]1)CCC2 do in these assays?
Pf Dd2 growth: inactive

Results for COc1cccc([C@H]2CN(C(=O)c3c(C)nn4c(C)cc(C)nc34)C[C@@H]2N)c1 ?
Pf Dd2 growth: -13%

How did COc1ccccc1N1CCN(c2csc3ccccc3c2=O)CC1 do in these assays?
Pf Dd2 growth: -10%

How did C=CCC(=O)N1CCCC1C(=O)Nc1ccccc1-c1ccc(OC)cc1 (stereo unspecified) do in these assays?
Pf Dd2 growth: -5%

What do the screens show for `C=CCNC(=O)c1cccn2nccc12`?
Pf Dd2 growth: 11%[44.1 µM]

What do the screens show for `Cc1nnc(NC(=O)NC2CCN(Cc3ccccc3)CC2)s1`?
Pf Dd2 growth: -16%

What do the screens show for `Cc1ccc(-c2noc(C(C)Oc3ccccc3)n2)nn1` (stereo unspecified)?
Pf Dd2 growth: -13%

What do the screens show for `Cc1ccc(CCNC(=O)c2cc3c(-c4ccccc4F)nn(C)c3s2)cc1`?
Pf Dd2 growth: 19%

What do the screens show for `COc1ccc(-c2noc(N3CCN(c4ccc(C)cc4)C(C)C3)n2)cc1OC` (stereo unspecified)?
Pf Dd2 growth: 1.6µM*

How did O=C1c2c(nc(COc3ccc(F)cc3)n2Cc2ccccc2)NCCN1Cc1ccccc1 do in these assays?
Pf Dd2 growth: inactive

What do the screens show for `O=C(N[C@H](c1ccccn1)C1CC(O)C1)c1ccc2c(c1)ncn2CCO` (stereo partly specified)?
Pf Dd2 growth: -4%

How did COc1ccc(-n2nc3c(N4CCCC(C(=O)NCc5cccc(F)c5)C4)nnc(C)c3c2C)cc1 (stereo unspecified) do in these assays?
Pf Dd2 growth: 11µM*

What do the screens show for `COCc1nc(C2CCCN(C(=O)c3ccc(C)cc3)C2)no1` (stereo unspecified)?
Pf Dd2 growth: 39%

Results for Cc1ccc(C2NC(=O)N(CC(=O)Nc3ccc(F)cc3)C3=C2C(=O)OC3)cc1 (stereo unspecified) ?
Pf Dd2 growth: inactive

How did COc1ccc(N2CCN(C(=O)c3cn(C)c4ccc(S(=O)(=O)N(C)C5CCCCC5)cc4c3=O)CC2)cc1 do in these assays?
Pf Dd2 growth: 11µM*

How did Cc1ccc(-n2c(C3CCN(C(=O)Cc4ccc(Cl)cc4)CC3)n[nH]c2=O)cc1 do in these assays?
Pf Dd2 growth: 13µM*

What do the screens show for `COCc1noc([C@@H]2CC(F)(F)CN2C(=O)Cc2cccc(F)c2)n1`?
Pf Dd2 growth: -14%

Results for CCOC(=O)c1ccc2ncc(C(=O)OCC)c(Nc3ccc(C)c(Br)c3)c2c1 ?
Pf Dd2 growth: inactive

What do the screens show for `COc1ccc(OC)c(NC(=O)c2cnc(N3CCCC3)nc2C)c1`?
Pf Dd2 growth: 26%

Results for CCOC(=O)Cn1c(C2CC(=O)N(c3ccc(C)cc3)C2)nc2ccccc21 (stereo unspecified) ?
Pf Dd2 growth: 37%

How did CCN1C(=O)C2(CCN(C(=O)CC(C)C)CC2)c2ccccc21 do in these assays?
Pf Dd2 growth: 11%

How did COc1ccc(C(=O)NCc2nnc3ccc(-c4ccc(Cl)cc4)nn23)cc1OC do in these assays?
Pf Dd2 growth: inactive

What do the screens show for `C[C@H]1[C@@H]2[C@@H](O)C([C@H](C)C(=O)NCc3ccc(F)cc3)CC[C@@]2(C)CC[C@@H]1NC(=O)c1cnccn1` (stereo partly specified)?
Pf Dd2 growth: 8.9µM*

Results for Cc1nc2c(c(-c3ccc(Cl)cc3)n1)CCN(C(=O)c1ccccc1F)CC2 ?
Pf Dd2 growth: -15%

Results for Cc1oc(-c2cccc(Cl)c2)nc1CN1CCC(C(=O)NCCCN2CCN(c3ccc(F)cc3)CC2)CC1 ?
Pf Dd2 growth: 5.6µM*

What do the screens show for `CCCc1ccc(C(=O)N2CCC3(CCCN(C)C3=O)C2)cc1` (stereo unspecified)?
Pf Dd2 growth: -4%

Results for COc1cccc(CN2C[C@@H]3C(=O)N(CCN4CCc5ccccc5C4)C(=O)[C@@H]3C2)c1OC ?
Pf Dd2 growth: 7.1µM*

Results for Clc1ccc(CSc2nc(NCCc3ccccc3)c3ccccc3n2)cc1 ?
Pf Dd2 growth: 10µM*

Results for CC1=C[C@@H](CNC(=O)C(C)(C)C)[C@H](C(C)C)C[C@H]1Cc1nnc(-c2ccccc2F)o1 ?
Pf Dd2 growth: 0%[44.1 µM]

What do the screens show for `Cc1ccc(Nc2nc3nonc3nc2Nc2cccc(C(F)(F)F)c2)cc1Cl`?
Pf Dd2 growth: 1.1µM*

What do the screens show for `Cc1cc2nc(CO[C@H]3CN(C4CCOCC4)C[C@H]3F)[nH]c2cc1C`?
Pf Dd2 growth: inactive

Results for COc1ccc(CN2Cc3cc(NC(=O)c4ccc5c(c4)OCO5)ccc3OC(C)C2=O)cc1 (stereo unspecified) ?
Pf Dd2 growth: -7%

What do the screens show for `CCOc1cc(-c2nnc(SCC(=O)NCc3ccccc3)nc2-c2ccc(OC)c(OCC)c2)ccc1OC`?
Pf Dd2 growth: 8.9µM*

What do the screens show for `Cc1cc(C)c2nonc2c1S(=O)(=O)N1C[C@@H](N(C)C)[C@H](C(C)C)C1`?
Pf Dd2 growth: 11µM*

Results for Cc1ccc(-c2cc(-c3ccc(=O)[nH]c3)c3cncn3c2)cn1 ?
Pf Dd2 growth: 47%[44.1 µM]

How did CN1CCN(C(=O)c2ccc3c(c2)N(Cc2ccc(F)cc2)C(=O)c2ccccc2S3=O)CC1 (stereo unspecified) do in these assays?
Pf Dd2 growth: 4µM*

Results for c1ccc(-c2nc(C3CCNC3)no2)cc1 (stereo unspecified) ?
Pf Dd2 growth: 37%[5.79 µM]

What do the screens show for `COC[C@@H]1CN(C(=O)Cc2c(C)noc2C)C[C@H]1c1ccncc1`?
Pf Dd2 growth: 30%

How did Cc1cccc(C(=O)N2CCCC(n3cc(-c4nc(C(C)C)no4)nn3)C2)c1 (stereo unspecified) do in these assays?
Pf Dd2 growth: -4%

What do the screens show for `C[C@]1(O)CCN(Cc2ccc(-c3ccccc3C#N)o2)C[C@@H]1O`?
Pf Dd2 growth: -6%

What do the screens show for `O=C(NCCc1ccncc1)C1CN(C(=O)c2ccc(F)cc2)CC12CCOCC2` (stereo unspecified)?
Pf Dd2 growth: 19%

How did Cc1ccc(C)c(N2CCN(C(=O)c3noc4c3CCCCC4)CC2)c1 do in these assays?
Pf Dd2 growth: inactive

How did CS(=O)(=O)N1CC2(CCN(CC3CC3)C2)Cc2ccccc21 (stereo unspecified) do in these assays?
Pf Dd2 growth: -13%

How did Cc1ccc(CNC(=O)N2CCC(CC(=O)NC3CC3)C2)cc1 (stereo unspecified) do in these assays?
Pf Dd2 growth: -18%

What do the screens show for `COc1ccc(CN(CC2CCCO2)C(=O)C2CCN(CC(N)=O)CC2)cc1` (stereo unspecified)?
Pf Dd2 growth: -20%

How did COc1ccc(CN2Cc3[nH]nc(-c4ccccc4OC)c3CC2=O)cc1 do in these assays?
Pf Dd2 growth: -29%[44.1 µM]

How did Cc1ccc(CCNC(=O)c2cc3sccc3n2Cc2ccc(C)cc2)cc1 do in these assays?
Pf Dd2 growth: inactive

Source: PubChem (National Center for Advancing Translational Sciences (NCATS))
